Potency data for 99 compounds are collected here from PubChem BioAssay AID504466 (National Center for Advancing Translational Sciences (NCATS), 2011).

About 4,200 (1.3%) of roughly 330,000 compounds were called active. Not shown: some 6% with an inconclusive outcome. Calls follow the shape of the dose curve; as a rule, active = well fitted activation curve with a large enough effect; inconclusive = small, poorly fitted or top-dose-only effect; inactive = no such curve, though single readings can be large or run the other way. The list comes from a sample in which actives are over-represented; it also holds similar structures and randomly drawn compounds. Where a call stands in place of a potency, no number is given.
Potency is read from the fitted curve at half-maximal effect.

The assay is described as follows: qHTS screen for small molecules that induce genotoxicity in human embryonic kidney (HEK293T) cells expressing luciferase-tagged ELG1. Also: nearly all actives have a fitted effect of over 60% in size. Particulars: HEK293T ELG1-luciferase reporter, luminescence, 16 h; series mostly up to 46 µM. In outline: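 After overnight (16 hr) compound treatment at 37 °C, ELG1-luciferase HEK293T cells were lysed with ONE-Glo; luminescence quantified 30 min later at room temperature.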
For orientation: Quantitative high-throughput screening tests each substance at several concentrations.
For `Cc1ccc(S(=O)(=O)Nc2ccc(F)c(S(=O)(=O)N3CCOCC3)c2)cc1`, the Potency result is “inactive”. For the compound `Cc1cc(=O)oc2cc(NC(=O)C(C)Oc3ccccc3)ccc12` (centres undefined), the Potency entry was “inactive”. The result for `Cc1ccc2cc(/C=N/Nc3ccc(C(=O)O)cc3)c(Cl)nc2c1` reads 18.3 µM (active).

Regarding `CC[C@]12c3[nH]c4cc(CCC(=O)N(C)C)ccc4c3CCN1C(=O)[C@@H](CC(=O)NCC13CC4CC(CC(C4)C1)C3)C[C@@H]2C(=O)N1CCN(C(=O)C2CC2)CC1`, the Potency result was “inactive”. For `CC(C)CNS(=O)(=O)c1ccc(C(=O)Nc2ccc3c(c2)OCO3)cc1` the value was “inactive”; for `Cc1ccnc(SCC(=O)Nc2cccc(S(=O)(=O)N3CCOCC3)c2)n1`, “inactive”. As to `O=C(OCC(=O)N1CCN(c2ccccc2)CC1)c1ccc([N+](=O)[O-])s1`, the Potency result is “inactive”. Turning to `Cn1c(=O)n(C)c2cc(S(=O)(=O)Nc3ccc(F)cc3)ccc21`, the Potency result was “inactive”. On to `O=C(NCCS(=O)(=O)NCc1ccc(F)cc1)c1ccccc1`, for which the Potency entry is “inactive”. As for `CC(Sc1nncn1C)C(=O)NCCC1=CCCCC1` (centres undefined), the Potency entry was “inactive”. Take `COc1ccc(-c2noc(-c3ccc(C)cc3)n2)cc1`: the Potency was 3.66 µM (active).

For the compound `O=C(COC(=O)c1cccc(Cl)c1)NC(=O)NCc1ccccc1`, the Potency entry was “inactive”.

As for `CCOC(=O)C1CCCN(C(=O)CSc2nnc3nc(C)cc(C)n23)C1` (centres undefined), the Potency entry is “inactive”. For the compound `Cc1cccnc1CC(C)NC(=O)c1cc(COc2cncc(Cl)c2)on1` (centres undefined), the Potency entry was “inactive”. Take `COc1ccc(NS(=O)(=O)c2cc(NC(=O)c3ccc(S(=O)(=O)N(C)C)cc3)ccc2N2CCOCC2)cc1`: the Potency entry is “inactive”. With `C#CCOCCOCCOCCNc1nc(N2CCN(C(=O)[C@H](CCCN=C(N)N)n3cc(C(N)[C@@H](C)CC)nn3)CC2)nc(N2CCN(C(=O)[C@H](CO)n3cc([C@@H](N)C(C)C)nn3)CC2)n1` (some centres undefined), the Potency result is “inactive”. Take `COc1ccc(-c2noc(CNC(=O)C(C)Oc3ccccc3)n2)cc1` (centres undefined): the Potency entry is “inactive”.

Consider `COc1ccc(-n2nnnc2CNC(=O)c2ccc3ccccc3c2)cc1`, for which the Potency entry is “inactive”.

Take `O=C(Nn1cnc2ccccc2c1=O)c1ccccc1`: the Potency result was “inactive”.

As for `O=S(=O)(NCC1CN(S(=O)(=O)c2ccc3c(c2)OCCO3)C1)c1c(F)cccc1F`, the Potency entry is “inactive”. As to `C/C(=N\NC(=O)Cc1ccc(Br)cc1)c1cccnc1`, the Potency entry was “inactive”.

For `C(=N/N1CCN(c2ccccc2)CC1)/c1cccs1`, the Potency is 14.6 µM (active). For `Cc1c(Cl)cnc(NC(=O)COC(=O)C2CCCC2)c1Cl`, the Potency entry is “inactive”.

Consider `O=C(NC(=O)c1ccccc1)Nc1ccccc1O`, for which the Potency is 1.83 µM (active). On to `O=C(COc1cccnc1[N+](=O)[O-])Nc1ccc(Cl)cc1F`, for which the Potency result was “inactive”. Regarding `CCCCC[C@@H]1C=C(C(=O)O)[C@H](c2ccc(C#N)cc2)N1S(=O)(=O)c1ccc(C)cc1`, the Potency result was “inactive”. On to `COc1ccc(CNC(=O)CNC(=O)c2sc3ccccc3c2Cl)cc1OC`, for which the Potency entry is “inactive”. As for `CCCCCCOC(=O)NCC(O)c1ccccc1` (centres undefined), the Potency is 18.4 µM (active).

Turning to `CCN(CC)C(=O)[C@H]1CC(CC(=O)NCc2ccco2)C(=O)N2CCc3c([nH]c4ccccc34)[C@]12C` (some centres undefined), the Potency entry is “inactive”. Turning to `CS(=O)(=O)N1CCC(C(=O)N2CCN(c3ccccc3)CC2)CC1`, the Potency result was “inactive”. As to `C[C@@H]1CN([C@@H](C)CO)C(=O)c2cc(NC(=O)C3CC3)ccc2O[C@H]1CN(C)C`, the Potency entry was “inactive”. Turning to `O=C(O)Cc1ccc(NC(=O)Nc2cccc3ccccc23)cc1`, the Potency result is “inactive”. As for `O=C(CCCOc1ccccc1)NNC(=O)c1ccc(Cl)cc1`, the Potency entry is “inactive”.

Consider `CSc1ccccc1NC(=O)c1cc(C2CC2)on1`, for which the Potency was 23.1 µM (active). For `CCC1C/C(=C/c2cccs2)C(=O)/C(=C/c2cccs2)C1` (centres undefined) the value was “inactive”; for `O=C(COC(=O)c1cccnc1Cl)Nc1ccc(S(=O)(=O)N2CCOCC2)cc1`, “inactive”.

For `CCNC(=S)N1CCN(S(=O)(=O)c2ccc(Cl)s2)CC1`, the Potency result was “inactive”. For the compound `O=C(CSc1ncn[nH]1)Nc1ccc(Br)cc1Br`, the Potency result was “inactive”. Take `C[C@H](CO)N1C[C@H](C)[C@@H](CN(C)C(=O)NC2CCCCC2)Oc2ccc(NC(=O)c3ccncc3)cc2C1=O`: the Potency entry was “inactive”. For the compound `O=C(CCc1ccc(S(=O)(=O)N2CCOCC2)cc1)OCC(=O)c1ccc(Br)cc1`, the Potency result was “inactive”. The result for `CCOc1ccc2nc(N(CCN(C)C)C(=O)c3ccc4ccccc4c3)sc2c1` reads “inactive”; that for `O=C(Nc1nc2cc3c(cc2s1)OCCO3)c1cccc(S(=O)(=O)N2CCOCC2)c1`, “inactive”; that for `Cc1ccn2cc(-c3nonc3C)cc2c1`, 23.1 µM (active). For the compound `Cc1ccc(-c2csc(-c3c[nH]c4ccccc34)n2)cc1`, the Potency is 23.1 µM (active). For `COc1ccc(OC)c(-c2csc(NC(=O)COC(=O)C3CC3)n2)c1`, the Potency result is “inactive”. The result for `O=C(COC(=O)COc1cccc(F)c1)NCC1CCCCC1` reads “inactive”; that for `CCS(=O)(=O)Nc1cccc(-c2cc(-c3ccccc3)c3cc(C)ccc3n2)c1`, “inactive”. In the case of `Cc1ccc2nc(-c3ccc(SCC(=O)Nc4cc(C)on4)nc3)[nH]c2c1`, the Potency is 1.84 µM (active). Consider `COC(=O)c1oc2ccc(Br)cc2c1NC(C)=O`, for which the Potency entry is “inactive”. On to `C#CCOCCOCCOCCNc1nc(N2CCN(C(=O)C([C@@H](C)O)n3cc([C@@H](N)CCCCN)nn3)CC2)nc(N2CCN(C(=O)[C@H](CCCCN)n3cc(CN)nn3)CC2)n1` (some centres undefined), for which the Potency result was “inactive”. For the compound `CCc1c(C)nc2cc(-c3cccs3)[nH]n2c1=O`, the Potency was 20.6 µM (active). As for `Cc1cc(Cl)c(S(=O)(=O)NCC2CCCO2)cc1OCC(N)=O` (centres undefined), the Potency entry is “inactive”. The result for `COc1ccc(CNC(=O)C[C@H]2C[C@H](C(=O)N3CCOCC3)[C@@]3(CCC4CCCC4)c4[nH]c5ccc(Cl)cc5c4CCN3C2=O)cc1OC` reads “inactive”. For `C[C@H](CO)N1C[C@H](C)[C@H](CN(C)CC2CC2)Oc2ccc(NC(=O)CCN3CCOCC3)cc2C1=O` the value was “inactive”.

For `COc1ccc(C2=Nn3c(nnc3-c3ccccc3OC)SC2)cc1OC1CCCC1`, the Potency entry was “inactive”. Turning to `O=C1COc2ccc(C(=O)COC(=O)c3ccccc3Cl)cc2N1`, the Potency entry is “inactive”.

Regarding `COc1ccc(-c2noc(CN(C)S(=O)(=O)c3ccc(C)cc3)n2)cc1`, the Potency entry is “inactive”.

For `O=C(O)c1ccccc1-c1ccccc1C(=O)Nc1cccc2ccccc12`, the Potency result was “inactive”. The result for `CC(Sc1ncnc2c1cnn2-c1ccccc1)C(=O)Nc1ccc(N2CCOCC2)cc1` (centres undefined) reads “inactive”; that for `CCn1nc(C(=O)NNS(=O)(=O)c2cc(/C=C/C(=O)O)cc(OC)c2OC)c2ccccc2c1=O`, “inactive”; that for `Cc1ccc(NC(=O)c2cc(-c3ccccc3O)n[nH]2)cc1C`, “inactive”. `O=C(Nc1ccccc1)c1ccc2c(c1)OCO2`: the Potency is 9.2 µM (active). For `O=C(Nc1ccc(N2CCOCC2)cc1)c1cccc(S(=O)(=O)N2CCOCC2)c1` the value was “inactive”. On to `CCOc1cccc(/C=C/c2ccc3ccccc3n2)c1OC(C)=O`, for which the Potency is 0.366 µM (active).

Regarding `CC1CN(C(=S)SCC(=O)c2ccccc2)CC(C)O1` (centres undefined), the Potency result is “inactive”. As for `O=C(NCc1ccco1)c1nn2cccnc2c1Cl`, the Potency entry was “inactive”. `Oc1ccc(/C=N/NC2=NCCCCC2)c(O)c1`: the Potency was 7.31 µM (active). The result for `Cc1cc(C)cc(NS(=O)(=O)c2ccc(F)cc2)c1` reads “inactive”; that for `C[C@]12c3[nH]c4ccc(Cl)cc4c3CCN1C(=O)[C@@H](CC(=O)NCCCn1ccnc1)C[C@@H]2C(=O)N1CCOCC1`, “inactive”. As for `Cc1onc(-c2c(F)cccc2Cl)c1C(=O)OCC(=O)N1C(C)CCCC1C` (centres undefined), the Potency entry was “inactive”. As to `O=C(Nc1cccc(S(=O)(=O)N2CCOCC2)c1)C12CC3CC(CC(C3)C1)C2`, the Potency result was “inactive”.

In the case of `COc1ccc(-c2csc3nc(-c4ccccc4F)oc(=O)c23)cc1OC`, the Potency entry is “inactive”. As to `Cc1ccc(-n2c(C)cc(C(=O)CSc3nnc4ccccn34)c2C)cc1`, the Potency is 5.17 µM (active). Take `COc1ccc(CNC(=O)COc2ccccc2C(=O)c2cnn(-c3ccccc3)c2)cc1OC`: the Potency result was “inactive”. As for `Cc1cc(Cl)c(S(=O)(=O)N(C)C)cc1OCC(N)=O`, the Potency result was “inactive”.

In the case of `COc1cc(NC(=O)COC(=O)c2cc(S(=O)(=O)N3CCOCC3)ccc2F)cc(OC)c1`, the Potency result was “inactive”. For the compound `CS(=O)(=O)N1CCc2nc(-c3ccccc3)sc2C1`, the Potency was 9.2 µM (active). For the compound `CN(C)C(=O)CCc1ccc2c3c([nH]c2c1)[C@]1(C)[C@@H](C(=O)N2CCCCC2)C[C@H](CC(=O)NCCC2=CCCCC2)C(=O)N1CC3`, the Potency result was “inactive”. For `COC(=O)c1ccc(CSc2nc3cc(Cl)ccc3o2)cc1`, the Potency result is “inactive”. In the case of `O=C(COC(=O)CNC(=O)c1ccccc1F)NCC(F)(F)F`, the Potency result is “inactive”.

Take `Cn1ccnc1SCC(=O)Nc1ccc2c(c1)OCCO2`: the Potency was 9.2 µM (active). The result for `CCCCOc1ccc(-c2ncc(C(=O)OCC)c(N)n2)cc1` reads 10.3 µM (active); that for `Cc1cc(C(=O)OCC(=O)N2C(C)CCCC2C)c2ccccc2n1` (centres undefined), “inactive”; that for `CCN(CC(=O)NC(C)C)C(=O)c1cc(S(=O)(=O)N2CCCCC2)ccc1N1CCCCC1`, “inactive”. `CC[C@]1(C(=O)OC)[C@H]2C(=O)N(Cc3ccccc3)C(=O)[C@H]2[C@H]2CN=C(SCc3ccc(C#N)cc3)N21`: the Potency result was “inactive”.

On to `COc1ccc(C(=O)Nc2ccccc2C(=O)NCc2ccco2)cc1`, for which the Potency entry is “inactive”. In the case of `Cc1ncc(CC(=O)n2cc(C(=O)c3cc(Cl)ccc3O)cn2)s1`, the Potency entry was “inactive”. Turning to `O=C(CCNC(=O)c1ccccc1Cl)NCc1ccco1`, the Potency entry was “inactive”. Take `Cc1cc(C(=O)NCCc2ccc(Cl)cc2)c(C)o1`: the Potency was 18.3 µM (active). `CC(C)(C)OC(=O)C1=C(CO)CS[C@@H]2[C@H](NC(=O)Cc3ccccc3)C(=O)N12`: the Potency result was “inactive”. As for `CCn1nnc2cc(C(=O)Nc3ccc(C(=O)OC(C)C)cc3)ccc21`, the Potency result is “inactive”. The result for `COc1ccc(-c2cc(=O)c3c(O)cc(O[C@@H]4O[C@H](CO[C@@H]5O[C@@H](C)[C@H](O)[C@@H](O)[C@H]5O)[C@@H](O)[C@H](O)[C@H]4O)cc3o2)cc1O` reads “inactive”; that for `C/C(=N\Nc1ncc(Cl)cc1Cl)c1cccs1`, 5.17 µM (active). With `O=C(Nc1ccc(NC(=O)c2ccc3c(c2)OCO3)cc1)c1cccc(Cl)c1`, the Potency entry is “inactive”. As for `COc1ccc(Br)cc1CN(C)C(=O)C1CC(=O)N(C2CCCC2)C1` (centres undefined), the Potency entry is “inactive”. The result for `O=C(CNC(=O)c1ccc2ccccc2c1)Nc1ncccc1O` reads “inactive”. Regarding `COc1ccc(/C=N/Nc2ccccc2C(=O)O)cc1`, the Potency was 1.3 µM (active). In the case of `COc1ccc(S(=O)(=O)N2CCN(CC(=O)N3CCOCC3)CC2)cc1OC`, the Potency result is “inactive”. Regarding `CCCN=C1N(C)C[C@@H]2[C@@H]3C(=O)N(Cc4ccccc4)C(=O)[C@@H]3[C@](C)(C(=O)OC)N12`, the Potency result was “inactive”.
